Test results from PubChem BioAssay AID1159580 (chemical genetic matrix, 2015).
Screen size: about 5,500 compounds; about 2,000 (36%) were called active. Inconclusive results (about 18%) are left out. No stated cut-off is given here; in the data, active means normalized growth mostly below about 0.91 (no sharp cut-off); inconclusive means no clear call, values can overlap the other calls; inactive means mostly above about 0.92. This is one part of the list.

Experiment: chemical genetic growth profiling, strain panel (AID 1159580);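 further: tested at 20 µM; growth read once vehicle control cultures reached saturation at 30 °C; 1 = growth at the plate median or of vehicle wells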
Conditions: growth OD

Measured: normalized growth

O=C(CCCN1CC=C(n2c(=O)[nH]c3ccccc32)CC1)c1ccc(F)cc1
inactive: S. cerevisiae deletion strains, locus YJR075W, strain HOC1, stronger effect = lower value 0.98 | S. cerevisiae deletion strains, locus YKL009W, strain mrt4, stronger effect = lower value 0.939 | S. cerevisiae deletion strains, locus YKL068W, stronger effect = lower value 0.989 | S. cerevisiae deletion strains, locus YKL085W, strain MDH1 (second series), stronger effect = lower value 0.994 | S. cerevisiae deletion strains, locus YKL085W, strain MDH1, stronger effect = lower value 0.994 | S. cerevisiae deletion strains, locus YKL160W, strain elf1, stronger effect = lower value 0.977 | S. cerevisiae deletion strains, locus YKL190W, strain CNB1, stronger effect = lower value 0.99 | S. cerevisiae deletion strains, locus YKR001C, strain vps1, stronger effect = lower value 0.981 | S. cerevisiae deletion strains, locus YKR026C, strain gcn3, stronger effect = lower value 0.948 | S. cerevisiae deletion strains, locus YKR091W, strain srl3, stronger effect = lower value 0.967 | S. cerevisiae deletion strains, locus YLL001W, strain dnm1, stronger effect = lower value 0.957 | S. cerevisiae deletion strains, locus YLL026W, stronger effect = lower value 0.968 | S. cerevisiae deletion strains, locus YLL041C, strain sdh2, stronger effect = lower value 0.988 | S. cerevisiae deletion strains, locus YLR027C, strain aat2, stronger effect = lower value 0.979 | S. cerevisiae deletion strains, locus YLR039C, strain RIC1, stronger effect = lower value 0.969 | S. cerevisiae deletion strains, locus YLR058C, strain SHM2, stronger effect = lower value 0.967 | S. cerevisiae deletion strains, locus YLR102C, strain apc9, stronger effect = lower value 0.989 | S. cerevisiae deletion strains, locus YLR113W, strain HOG1, stronger effect = lower value 0.971 | S. cerevisiae deletion strains, locus YLR221C, strain rsa3, stronger effect = lower value 0.976 | S. cerevisiae deletion strains, locus YLR258W, strain gsy2, stronger effect = lower value 0.987 | S. cerevisiae deletion strains, locus YLR262C, strain YPT6 (second series), stronger effect = lower value 0.954 | S. cerevisiae deletion strains, locus YLR262C, strain YPT6, stronger effect = lower value 0.942 | S. cerevisiae deletion strains, locus YLR268W, strain sec22, stronger effect = lower value 1.05 | S. cerevisiae deletion strains, locus YLR320W, strain mms22, stronger effect = lower value 0.986 | S. cerevisiae deletion strains, locus YLR330W, strain CHS5, stronger effect = lower value 0.986 | S. cerevisiae deletion strains, locus YLR342W, strain FKS1 (second series), stronger effect = lower value 0.944 | S. cerevisiae deletion strains, locus YLR342W, strain FKS1, stronger effect = lower value 0.974 | S. cerevisiae deletion strains, locus YLR357W, strain rsc2, stronger effect = lower value 0.951 | S. cerevisiae deletion strains, locus YLR370C, strain arc18, stronger effect = lower value 0.972 | S. cerevisiae deletion strains, locus YLR371W, strain rom2, stronger effect = lower value 0.949 | S. cerevisiae deletion strains, locus YLR384C, strain iki3, stronger effect = lower value 0.961 | S. cerevisiae deletion strains, locus YLR418C, strain cdc73, stronger effect = lower value 0.968 | S. cerevisiae deletion strains, locus YML016C, strain PPZ1, stronger effect = lower value 0.987 | S. cerevisiae deletion strains, locus YML032C, strain rad52, stronger effect = lower value 0.993 | S. cerevisiae deletion strains, locus YML120C, strain ndi1, stronger effect = lower value 1 | S. cerevisiae deletion strains, locus YML124C, strain tub3, stronger effect = lower value 0.975 | S. cerevisiae deletion strains, locus YMR058W, strain fet3, stronger effect = lower value 0.99 | S. cerevisiae deletion strains, locus YMR078C, strain ctf18, stronger effect = lower value 0.979 | S. cerevisiae deletion strains, locus YMR125W, strain sto1, stronger effect = lower value 0.944 | S. cerevisiae deletion strains, locus YMR129W, stronger effect = lower value 0.987 | S. cerevisiae deletion strains, locus YMR205C, strain PFK2, stronger effect = lower value 0.951 | S. cerevisiae deletion strains, locus YMR223W, strain ubp8, stronger effect = lower value 0.955 | S. cerevisiae deletion strains, locus YMR231W, strain pep5, stronger effect = lower value 0.979 | S. cerevisiae deletion strains, locus YMR263W, strain SAP30, stronger effect = lower value 0.987 | S. cerevisiae deletion strains, locus YMR307W, strain GAS1, stronger effect = lower value 0.974 | S. cerevisiae deletion strains, locus YNL067W, strain RPL9B, stronger effect = lower value 0.999 | S. cerevisiae deletion strains, locus YNL071W, strain lat1, stronger effect = lower value 0.982 | S. cerevisiae deletion strains, locus YNL128W, strain TEP1, stronger effect = lower value 0.98 | S. cerevisiae deletion strains, locus YNL153C, strain GIM3, stronger effect = lower value 0.985 | S. cerevisiae deletion strains, locus YNL183C, strain NPR1, stronger effect = lower value 0.925 | S. cerevisiae deletion strains, locus YNL209W, strain ssb2, stronger effect = lower value 0.975 | S. cerevisiae deletion strains, locus YNL233W, strain BNI4, stronger effect = lower value 0.992 | S. cerevisiae deletion strains, locus YNL248C, strain rpa49, stronger effect = lower value 0.981 | S. cerevisiae deletion strains, locus YNL250W, strain rad50, stronger effect = lower value 0.971 | S. cerevisiae deletion strains, locus YNL271C, strain bni1, stronger effect = lower value 0.995 | S. cerevisiae deletion strains, locus YNL298W, strain CLA4, stronger effect = lower value 0.982 | S. cerevisiae deletion strains, locus YNL307C, strain MCK1, stronger effect = lower value 0.968 | S. cerevisiae deletion strains, locus YNL322C, strain KRE1 (second series), stronger effect = lower value 0.984 | S. cerevisiae deletion strains, locus YNL322C, strain KRE1, stronger effect = lower value 0.987 | S. cerevisiae deletion strains, locus YNR049C, strain mso1, stronger effect = lower value 0.972 | S. cerevisiae deletion strains, locus YNR052C, strain pop2, stronger effect = lower value 0.992 | S. cerevisiae deletion strains, locus YOL006C, strain TOP1, stronger effect = lower value 0.996 | S. cerevisiae deletion strains, locus YOL012C, strain htz1 0.899 | S. cerevisiae deletion strains, locus YOL147C, strain pex11, stronger effect = lower value 0.991 | S. cerevisiae deletion strains, locus YOR001W, strain rrp6, stronger effect = lower value 0.955 | S. cerevisiae deletion strains, locus YOR061W, strain CKA2, stronger effect = lower value 0.97 | S. cerevisiae deletion strains, locus YOR070C, strain gyp1, stronger effect = lower value 0.99 | S. cerevisiae deletion strains, locus YOR080W, strain dia2, stronger effect = lower value 0.963 | S. cerevisiae deletion strains, locus YOR083W, strain WHI5, stronger effect = lower value 0.978 | S. cerevisiae deletion strains, locus YOR106W, strain vam3, stronger effect = lower value 0.933 | S. cerevisiae deletion strains, locus YOR136W, strain idh2, stronger effect = lower value 0.983 | S. cerevisiae deletion strains, locus YOR144C, strain elg1, stronger effect = lower value 0.988 | S. cerevisiae deletion strains, locus YOR184W, strain ser1, stronger effect = lower value 0.967 | S. cerevisiae deletion strains, locus YOR231W, strain MKK1, stronger effect = lower value 0.992 | S. cerevisiae deletion strains, locus YOR265W, strain rbl2, stronger effect = lower value 0.981 | S. cerevisiae deletion strains, locus YOR270C, strain vph1, stronger effect = lower value 0.956 | S. cerevisiae deletion strains, locus YOR290C, strain snf2, stronger effect = lower value 0.98 | S. cerevisiae deletion strains, locus YOR316C, strain cot1, stronger effect = lower value 0.98 | S. cerevisiae deletion strains, locus YPL051W, strain arl3, stronger effect = lower value 0.98 | S. cerevisiae deletion strains, locus YPL055C, strain LGE1, stronger effect = lower value 0.955 | S. cerevisiae deletion strains, locus YPL078C, strain atp4, stronger effect = lower value 0.949 | S. cerevisiae deletion strains, locus YPL106C, strain sse1, stronger effect = lower value 0.967 | S. cerevisiae deletion strains, locus YPL240C, strain hsp82, stronger effect = lower value 0.979 | S. cerevisiae deletion strains, locus YPL241C, strain CIN2, stronger effect = lower value 0.992 | S. cerevisiae deletion strains, locus YPL256C, strain CLN2, stronger effect = lower value 0.991 | S. cerevisiae deletion strains, locus YPR119W, strain clb2, stronger effect = lower value 0.989 | S. cerevisiae deletion strains, locus YPR141C, strain kar3, stronger effect = lower value 0.973 | S. cerevisiae deletion strains, locus YPR163C, strain tif3, stronger effect = lower value 0.989 | S. cerevisiae deletion strains, locus YPR167C, strain met16, stronger effect = lower value 0.991 | S. cerevisiae deletion strains, strain wtn01, stronger effect = lower value 0.991 | S. cerevisiae strains, strain wild type, stronger effect = lower value 0.979
